The nature of assay [1]: NCI Yeast Anticancer Drug Screen. Data for the rad50 strain (AID 155).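 Also: 0% = growth of vehicle-only cultures of the same strain.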 Conditions: S. cerevisiae rad50 strain growth inhibition, hits give high values. Summed up:
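Genetically altered yeast (DNA repair pathway); compound treatment; growth inhibition vs vehicle ctrl.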

Assay [2] can be described thus: NCI Yeast Anticancer Drug Screen. Data for the mec2-1 strain (AID 157). Conditions: S. cerevisiae mec2-1 strain, hits give high values. The essentials:
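Test agents were screened against the mec2-1 yeast strain, with defined DNA repair or cell cycle alteration. Growth was scored as inhibition against vehicle-only controls.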

The nature of assay [3]: NCI Yeast Anticancer Drug Screen. Data for the sgs1 mgt1 strain (AID 161).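 Also: 0% = growth of cultures given vehicle only.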 Conditions: S. cerevisiae sgs1 mgt1 strain, hits give high values. The essentials: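 Read-out: growth inhibition vs vehicle controls. Cells: mutant yeast strain deficient in DNA damage repair.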
Assay [4] can be described thus: NCI Yeast Anticancer Drug Screen. Data for the cln2 rad14 strain (AID 165).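 Also: 0% = growth equal to vehicle treated cultures.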 Conditions: S. cerevisiae cln2 rad14 strain, hits give high values. The essentials:
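Growth of compound-exposed yeast (cln2 rad14 genotype) measured and expressed as inhibition relative to vehicle.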

Assay [5] is described as follows: NCI Yeast Anticancer Drug Screen. Data for the bub3 strain (AID 167). Conditions: S. cerevisiae bub3 mutant strain, hits give high values. The essentials:
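Yeast carrying a defined mutation is treated with each compound, and growth is compared with that of vehicle-exposed cells to give inhibition.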

Assay [6] in a line: NCI Yeast Anticancer Drug Screen. Data for the mlh1 rad18 strain (AID 175). Conditions: S. cerevisiae mlh1 rad18 strain growth inhibition, hits give high values. The essentials: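 In this whole-cell yeast screen, a strain with altered DNA damage repair is challenged with compound, and its growth is measured against matched vehicle-treated controls.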
The mark [7] stands for this setting: at 5.0 µM (retest, dose inferred, filed as 0.5).
Setting [8] is: at 50.0 µM (retest, dose inferred, filed as 5.0).

The panel holds about 79,000 compounds, 15% with a hit somewhere; the sample as a whole holds those more often. Values without a mark were called inactive. Calls of active or inactive are those of the source. Rule as the data show it: active = growth inhibition above about 70%; inactive = the rest.

For the compound `COc1ccc2c(ccc[n+]2CC(=O)c2ccc(-c3ccccc3)cc2)c1`, the growth inhibition in assay [1] (setting [7]) was -24%; in assay [1] (setting [8]) it was 5%; in assay [1] (at 50.0 µM), 13.1%; in assay [2] (setting [7]) it was -5%; in assay [2] (setting [8]), -1%; in assay [2] (at 50.0 µM), 14.8%. Further, the growth inhibition in assay [3] (setting [7]) was -20%; in assay [3] (setting [8]), 24%; in assay [3] (at 50.0 µM), 2.75%; in assay [4] (setting [7]), -2%; in assay [4] (setting [8]), 5%; in assay [4] (at 50.0 µM), -12.8%. Further, the growth inhibition is 3% in assay [5] (setting [7]); 8% in assay [5] (setting [8]); -2.75% in assay [5] (at 50.0 µM); -3% in assay [6] (setting [7]); 12% in assay [6] (setting [8]); 40% in assay [6] (at 50.0 µM).
Regarding `CC12CCC(=O)C=C1CCC1C2CCC2(C)C(C(=O)Cn3cnc4c(=S)nc[nH]c43)CCC12` (stereo not given), the growth inhibition was 11% in assay [1] (setting [7]); 25% in assay [1] (setting [8]); 32.2% in assay [1] (at 50.0 µM); 5% in assay [2] (setting [7]); -6% in assay [2] (setting [8]); 24.6% in assay [2] (at 50.0 µM). Also, the growth inhibition in assay [3] (setting [7]) is -2%; in assay [3] (setting [8]), 23%; in assay [3] (at 50.0 µM), 37.5%; in assay [4] (setting [7]), -26%; in assay [4] (setting [8]), 19%; in assay [4] (at 50.0 µM), 14.8%. For the same compound, the growth inhibition in assay [5] (setting [7]) was 0%; in assay [5] (setting [8]) it was 16%; in assay [5] (at 50.0 µM) it was -4.65%; in assay [6] (setting [7]), -2%; in assay [6] (setting [8]), 22%; in assay [6] (at 50.0 µM) it was -4.7%.
As to `O=C(NCCCN1CCN(CCCNC(=O)c2cc(-c3ccccc3)nc3ccccc23)CC1)c1cc(-c2ccccc2)nc2ccccc12`, the growth inhibition in assay [1] (setting [7]) is 49%; in assay [1] (setting [8]) it was 95% (active); in assay [1] (at 50.0 µM), 84.6% (active); in assay [2] (setting [7]), 30%; in assay [2] (setting [8]), 95% (active); in assay [2] (at 50.0 µM) it was 88.7% (active). In addition, the growth inhibition in assay [3] (setting [7]) is 26%; in assay [3] (setting [8]), 75% (active); in assay [3] (at 50.0 µM) it was 8.55%; in assay [4] (setting [7]), 29%; in assay [4] (setting [8]), 41%; in assay [4] (at 50.0 µM), 86.3% (active). Besides, the growth inhibition is 30% in assay [5] (setting [7]); 64% in assay [5] (setting [8]); 86.1% (active) in assay [5] (at 50.0 µM); 38% in assay [6] (setting [7]); 96% (active) in assay [6] (setting [8]); 81.9% (active) in assay [6] (at 50.0 µM).
Regarding `O=C1N=c2ccc(Br)cc2=C1c1sc(=O)n(Cc2nc3ccccc3[nH]2)c1O`, the growth inhibition in assay [1] (setting [7]) was 3%; in assay [1] (setting [8]) it was -8%; in assay [1] (at 50.0 µM), 70.5% (active); in assay [2] (setting [7]), -11%; in assay [2] (setting [8]), 8%; in assay [2] (at 50.0 µM), 54%. For the same compound, the growth inhibition in assay [3] (setting [7]) was -2%; in assay [3] (setting [8]) it was 4%; in assay [3] (at 50.0 µM), 79.2% (active); in assay [4] (setting [7]), -6%; in assay [4] (setting [8]), 6%; in assay [4] (at 50.0 µM), 55.7%. For the same compound, the growth inhibition is 1% in assay [5] (setting [7]); 13% in assay [5] (setting [8]); 9.4% in assay [5] (at 50.0 µM); 0% in assay [6] (setting [7]); 38% in assay [6] (setting [8]); 88.7% (active) in assay [6] (at 50.0 µM).
`CNC1c2ccccc2C(=O)c2cc3c(cc21)OCCOCCOCCOCCO3` (stereo not given): the growth inhibition is -10% in assay [1] (setting [7]); 7% in assay [1] (setting [8]); 11.8% in assay [1] (at 50.0 µM); -4% in assay [2] (setting [7]); -12% in assay [2] (setting [8]); 8.1% in assay [2] (at 50.0 µM). Moreover, the growth inhibition in assay [3] (setting [7]) was -10%; in assay [3] (setting [8]), -12%; in assay [3] (at 50.0 µM) it was 12.1%; in assay [4] (setting [7]) it was -25%; in assay [4] (setting [8]) it was -12%; in assay [4] (at 50.0 µM), 40.8%. The growth inhibition was -13% in assay [5] (setting [7]); -2% in assay [5] (setting [8]); 20.8% in assay [5] (at 50.0 µM); -6% in assay [6] (setting [7]); 1% in assay [6] (setting [8]); 27.2% in assay [6] (at 50.0 µM).
With `CC1(CO)CCCC2(C)C1CCC1CC3C=CC12C1C(=O)OC(=O)C31` (stereo not given), the growth inhibition in assay [1] (setting [7]) is 41%; in assay [1] (setting [8]), 79% (active); in assay [1] (at 50.0 µM), 84.1% (active); in assay [2] (setting [7]) it was 25%; in assay [2] (setting [8]), 77% (active); in assay [2] (at 50.0 µM), 61.2%. Also, the growth inhibition in assay [3] (setting [7]) is 12%; in assay [3] (setting [8]), 86% (active); in assay [3] (at 50.0 µM), 24.6%; in assay [4] (setting [7]) it was 30%; in assay [4] (setting [8]), 82% (active); in assay [4] (at 50.0 µM), 27.8%. Further, the growth inhibition is 23% in assay [5] (setting [7]); 89% (active) in assay [5] (setting [8]); 62.2% in assay [5] (at 50.0 µM); 36% in assay [6] (setting [7]); 88% (active) in assay [6] (setting [8]); 79.5% (active) in assay [6] (at 50.0 µM).
Take `N#Cc1cccc(C[P+](c2ccccc2)(c2ccccc2)c2ccccc2)c1`: the growth inhibition in assay [1] (setting [7]) is 14%; in assay [1] (setting [8]), 45%; in assay [1] (at 50.0 µM), 78.3% (active); in assay [2] (setting [7]), -1%; in assay [2] (setting [8]), 22%; in assay [2] (at 50.0 µM), 46%. In addition, the growth inhibition in assay [3] (setting [7]) was 3%; in assay [3] (setting [8]) it was 38%; in assay [3] (at 50.0 µM), 75.8% (active); in assay [4] (setting [7]) it was 8%; in assay [4] (setting [8]) it was 6%; in assay [4] (at 50.0 µM) it was 42.9%. For the same compound, the growth inhibition is 4% in assay [5] (setting [7]); 32% in assay [5] (setting [8]); 45.8% in assay [5] (at 50.0 µM); 7% in assay [6] (setting [7]); 30% in assay [6] (setting [8]); 56.8% in assay [6] (at 50.0 µM).
For `COc1cc(Cc2n[nH]c(=S)n2-c2ccccc2)c(S(=O)(=O)N2CCOCC2)cc1OC`, the growth inhibition in assay [1] (setting [7]) was 4%; in assay [1] (setting [8]), 1%; in assay [1] (at 50.0 µM) it was -10.2%; in assay [2] (setting [7]), -2%; in assay [2] (setting [8]), -5%; in assay [2] (at 50.0 µM), -5.2%. Further, the growth inhibition in assay [3] (setting [7]) is 9%; in assay [3] (setting [8]), -6%; in assay [3] (at 50.0 µM), -0.7%; in assay [4] (setting [7]) it was 1%; in assay [4] (setting [8]) it was 0%; in assay [4] (at 50.0 µM), 82.7% (active). The growth inhibition in assay [5] (setting [7]) is -3%; in assay [5] (setting [8]), 7%; in assay [5] (at 50.0 µM), -32%; in assay [6] (setting [7]), -2%; in assay [6] (setting [8]), -62%; in assay [6] (at 50.0 µM), 11.4%.
For `C=C1C(=O)OC2CC3(C)CC(O)C(O)C(=C)C3CC12` (stereo not given), the growth inhibition was 0% in assay [1] (setting [7]); 6% in assay [1] (setting [8]); 91.2% (active) in assay [1] (at 50.0 µM); 1% in assay [2] (setting [7]); 6% in assay [2] (setting [8]); 94.7% (active) in assay [2] (at 50.0 µM). Also, the growth inhibition is -1% in assay [3] (setting [7]); 14% in assay [3] (setting [8]); 93.1% (active) in assay [3] (at 50.0 µM); -2% in assay [4] (setting [7]); 5% in assay [4] (setting [8]); 91.5% (active) in assay [4] (at 50.0 µM). The growth inhibition in assay [5] (setting [7]) was 0%; in assay [5] (setting [8]), 8%; in assay [5] (at 50.0 µM), 93% (active); in assay [6] (setting [7]), 1%; in assay [6] (setting [8]), 9%; in assay [6] (at 50.0 µM), 92.2% (active).
For the compound `O=C(Nc1c(Cl)cc([N+](=O)[O-])cc1Cl)/C(=N\Nc1cccc(Cl)c1)c1c(O)c2ccccc2oc1=O`, the growth inhibition was 15% in assay [1] (setting [7]); 15% in assay [1] (setting [8]); 69% in assay [1] (at 50.0 µM); 25% in assay [2] (setting [7]); 25% in assay [2] (setting [8]); 18.1% in assay [2] (at 50.0 µM). In addition, the growth inhibition is 14% in assay [3] (setting [7]); 14% in assay [3] (setting [8]); -1% in assay [3] (at 50.0 µM); 8% in assay [4] (setting [7]); 8% in assay [4] (setting [8]); 25.7% in assay [4] (at 50.0 µM). The growth inhibition is 5% in assay [5] (setting [7]); 5% in assay [5] (setting [8]); 31% in assay [5] (at 50.0 µM); 26% in assay [6] (setting [7]); 26% in assay [6] (setting [8]); 47.3% in assay [6] (at 50.0 µM).

The record behind these values is PubChem BioAssay (NCI).
